In all, about 280,000 compounds went through this assay and about 180 (0.064%) were called active. Calls follow the shape of the dose curve; as a rule, active = well fitted inhibition curve with a large enough effect; inconclusive = small, poorly fitted or top-dose-only effect, or effect the other way; inactive = flat fitted curve, though single readings scatter. What follows is part of a selection rich in actives, with near analogues and random picks from the rest. A call without a number means that no potency is given here.

Results on 43 compounds are retold here after PubChem BioAssay AID1469 (National Center for Advancing Translational Sciences (NCATS), 2008).

Thyroid hormone receptor beta (Homo sapiens), sequence (P10828 whole entry, looked up, the tested form may be a part): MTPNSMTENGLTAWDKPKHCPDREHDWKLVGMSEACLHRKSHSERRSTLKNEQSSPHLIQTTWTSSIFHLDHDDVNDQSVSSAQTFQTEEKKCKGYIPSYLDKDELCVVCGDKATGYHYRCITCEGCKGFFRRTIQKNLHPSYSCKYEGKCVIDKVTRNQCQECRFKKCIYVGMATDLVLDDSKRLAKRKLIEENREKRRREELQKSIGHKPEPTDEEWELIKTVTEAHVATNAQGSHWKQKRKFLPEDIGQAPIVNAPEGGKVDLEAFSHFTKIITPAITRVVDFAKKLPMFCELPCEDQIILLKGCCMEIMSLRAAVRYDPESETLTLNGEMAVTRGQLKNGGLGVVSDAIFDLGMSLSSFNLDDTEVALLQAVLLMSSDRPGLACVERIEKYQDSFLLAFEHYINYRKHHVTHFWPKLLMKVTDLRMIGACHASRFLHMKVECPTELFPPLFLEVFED

This experiment has as its target Thyroid hormone receptor beta (Homo sapiens) (UniProt P10828). Put plainly: qHTS for Inhibitors of the Interaction of Thyroid Hormone Receptor and Steroid Receptor Coregulator 2. Also: nearly all actives have a fitted effect of over 50% in size. The settings on record: TRbeta-SRC2 peptide binding, fluorescence polarization, receptor liganded with 1 µM T3; series mostly up to 106 µM. In short, it runs like this:
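Human TRb ligand-binding domain (0.6 uM) is mixed with 20 nM Texas Red SRC2 peptide and 1 uM T3; after compound addition and 5 hr at ambient temperature, polarization is measured and normalized to unbound and bound controls.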
In the case of `O=C(Nc1cc(Cl)cc(Cl)c1)c1ccc2c(c1)N(Cc1cccc(Cl)c1)C(=O)c1ccccc1S2=O` (stereo not drawn), the Potency result was “inactive”.

Take `Cc1cccc(CC(=O)Nc2cccc(-c3cn4cccnc4n3)c2)c1`: the Potency entry was “inactive”.

As to `Cc1ccc(NC2=C(c3ccc(C(F)(F)F)cc3)C(=O)c3ccccc32)cc1F`, the Potency result was “inactive”.

As to `CC(=O)c1ccc(NC(=O)CSc2c(C(C)C)cnc3c2c(=O)n(C)c(=O)n3C)cc1`, the Potency entry was “inactive”.

For the compound `CC(C)c1ccc(OCC(=O)N(Cc2ccc(N(C)C)cc2)C2CCS(=O)(=O)C2)cc1` (stereo not drawn), the Potency result is “inactive”.

Regarding `CCOc1cccc2c1N[C@@H](c1ccc(C(=O)O)cc1)[C@H]1CC=C[C@@H]21`, the Potency entry is “inactive”.

`O=C(NCc1ccc(F)cc1)c1ccc2nc(N3CCCCC3)sc2c1`: the Potency entry is “inactive”.

Turning to `CCc1c(C(=O)O)c(=O)cnn1-c1ccc(Cl)cc1`, the Potency entry is “inactive”.

Take `CCOc1ccc(OCC)c(NC(=O)CN(c2ccc(C)cc2)S(=O)(=O)c2c(C)n[nH]c2C)c1`: the Potency result was “inactive”.

As for `COc1cccc(Cn2c(SCc3ccc(C(=O)N4CCC(C)CC4)cc3)nc3ccncc32)c1`, the Potency result was “inactive”.

For the compound `Cc1cc(C)c(NC(=O)CN2C(=O)c3cccnc3Oc3ccc(Cl)cc32)c(C)c1`, the Potency entry was “inactive”.

As for `Cc1nc2ccn(Cc3cccs3)c(=O)c2cc1C(=O)NCc1ccc(Cl)cc1`, the Potency entry was “inactive”.

On to `CC1Cc2cc(S(=O)(=O)CCC(=O)NCc3ccc(Cl)cc3)ccc2N1C(=O)C1CC1` (stereo not drawn), for which the Potency result was “inactive”.

On to `Cc1ccc2onc(CC(=O)N3CCN(c4ccc(Cl)cc4)CC3)c2c1`, for which the Potency result was “inactive”.

`Cc1cccc(N2CCN(C(=O)c3cc4c(=O)oc5ccccc5c4s3)CC2C)c1` (stereo not drawn): the Potency result is “inactive”.

Turning to `CCOc1ccccc1N(CC)C(=O)c1cc2ccc3cccnc3c2[nH]1`, the Potency entry is “inactive”.

In the case of `COc1ccc(NC(=O)CSc2nc3ccccc3n2CC(=O)N2CCCCC2C)cc1` (stereo not drawn), the Potency result is “inactive”.

In the case of `CCOc1ccc(S(=O)(=O)Nc2ccc3oc4c(c3c2)CC(C)CC4)cc1` (stereo not drawn), the Potency result was “inactive”.

With `CC(C)c1ccc(S(=O)(=O)Nc2ccc(O)c(Sc3nc4ccccc4s3)c2)cc1`, the Potency entry was “inactive”.

With `CCc1cccc(NC(=O)CN(C)S(=O)(=O)c2ccc3[nH]c4c(c3c2)CCCC4)c1`, the Potency entry was “inactive”.

For `CCCC/C=C/CCCCO`, the Potency entry is “inactive”.

In the case of `COc1ccccc1Nc1c2c(nc3ccc(NC(=O)/C=C/c4cc(OC)c(OC)c(OC)c4)cc13)CCCC2`, the Potency result is “inactive”.

Consider `Cc1ccc(CNC(=O)c2c(O)nc3c(C)cccn3c2=O)cc1`, for which the Potency entry is “inactive”.

For `COc1cccc(N2CCN(S(=O)(=O)c3cc(Br)cc4c3N(C(=O)C3CC3)CC4)CC2)c1`, the Potency entry is “inactive”.

`Cc1cc(C)cc(NC(=O)c2cnc3sc(N4CCCC4)nn3c2=O)c1`: the Potency entry is “inactive”.

In the case of `CCCn1c2ccccc2c2cnn(CC(=O)NCC3CCN(Cc4ccc(C)cc4)CC3)c(=O)c21`, the Potency result is “inactive”.

As for `CN(CC(=O)Nc1ccccc1F)S(=O)(=O)c1ccc2c(c1)c(=O)n(C)c(=O)n2C`, the Potency result is “inactive”.

For `CSc1ccccc1NC(=O)CCS(=O)(=O)c1nc(-c2cccs2)cc(C(F)(F)F)n1`, the Potency entry was “inactive”.

On to `COc1cccc(NC(=O)CSc2cc(=O)n(C)c3ccc(Cl)cc23)c1`, for which the Potency result was “inactive”.

In the case of `COC(=O)c1sc(=S)n(-c2ccc(Cl)cc2)c1C`, the Potency result was “inactive”.

Regarding `CC1(C)C(=O)N(Br)C(=O)N1Br`, the Potency entry was “inactive”.

With `CCOc1cccc(CC(=O)N2CCc3c([nH]c4ccccc34)C2c2ccc(OC)cc2)c1OCC` (stereo not drawn), the Potency result was “inactive”.

For `CC(C)CCCCCOC(=O)CS`, the Potency entry was “inactive”.

`CCOc1ccc(C(=O)/C=C/c2cn(CC(O)CN3CCCCCC3)c3ccccc23)cc1` (stereo not drawn): the Potency entry was “inactive”.

Take `CCN(CC)c1ccc(NC(=O)CN2C(=O)c3cccnc3Oc3ccc(Cl)cc32)c(C)c1`: the Potency result is “inactive”.

For `O=c1cc(CSc2ncn[nH]2)[nH]c2ccc(F)cc12`, the Potency result is “inactive”.

Consider `CCN(CC)c1ccc(NS(=O)(=O)c2cc(-c3cc(C)no3)ccc2C)c(C)c1`, for which the Potency result is “inactive”.

In the case of `COc1ccc(N2CCN(C(=O)C3CCCN(C(=O)c4cc5sccc5n4C)C3)CC2)cc1` (stereo not drawn), the Potency entry is “inactive”.

As to `OCCC(F)(F)C(F)(F)C(F)(F)C(F)(F)C(F)(F)C(F)(F)C(F)(F)C(F)(F)F`, the Potency result is “inactive”.

As to `Oc1ccc(-c2nc3ccc(Cl)cn3c2Nc2ccc3c(c2)OCO3)cc1`, the Potency result was “inactive”.

`CCOC(=O)c1ccc(NC(=O)c2c(NCc3cccs3)sc3c2CCCC3)cc1`: the Potency entry was “inactive”.

For `Cc1ccc(-c2nc(SCc3ccc(Br)cc3)n3[nH]c(=O)cc3n2)cc1`, the Potency result is “inactive”.

For the compound `Cc1ccc(CCNC(=O)c2ccc3c(c2)N(Cc2cc(C)ccc2C)C(=O)c2ccccc2S3=O)cc1` (stereo not drawn), the Potency entry was “inactive”.
